Measured values: PubChem BioAssay AID1159580 (chemical genetic matrix, 2015)
About 2,000 (36%) of roughly 5,500 compounds were called active. Roughly 18% stayed inconclusive and do not appear here. Rule as the data show it: active = normalized growth mostly below about 0.91 (no sharp cut-off); inconclusive = no clear call, values can overlap the other calls; inactive = mostly above about 0.92. Some of the results follow.

Assay: chemical genetic growth profiling, strain panel (AID 1159580);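 also: tested at 20 µM; growth read once vehicle control cultures reached saturation at 30 °C; 1 = growth at the plate median or of vehicle wells; lower values mean less growth of the strain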
Settings: S. cerevisiae deletion strains, growth OD

Measured: normalized growth

O=c1c(O)c(-c2ccccc2)oc2cccc(O)c12
inactive: locus YDL005C, strain med2, stronger effect = lower value 0.997 | locus YDL040C, strain nat1, stronger effect = lower value 0.953 | locus YDR159W, strain sac3, stronger effect = lower value 0.89 | locus YDR195W, strain ref2 1.02 | locus YGL227W, strain vid30, stronger effect = lower value 0.929 | locus YHR013C, strain ard1, stronger effect = lower value 0.943 | locus YJL115W, strain asf1, stronger effect = lower value 0.906 | locus YKR091W, strain srl3, stronger effect = lower value 0.934 | locus YLR113W, strain HOG1, stronger effect = lower value 0.935 | locus YLR384C, strain iki3, stronger effect = lower value 0.922 | locus YMR125W, strain sto1, stronger effect = lower value 0.991 | locus YNL322C, strain KRE1 (second series), stronger effect = lower value 0.926 | locus YOR080W, strain dia2, stronger effect = lower value 0.925 | locus YPL106C, strain sse1, stronger effect = lower value 0.896 | locus YPL240C, strain hsp82, stronger effect = lower value 0.936 | locus YPL256C, strain CLN2, stronger effect = lower value 0.87
active: locus YAL021C, strain ccr4, stronger effect = lower value 0.725 | locus YAL026C, strain drs2, stronger effect = lower value 0.55 | locus YAL030W, strain snc1, stronger effect = lower value 0.881 | locus YBL061C, strain skt5, stronger effect = lower value 0.802 | locus YBR009C, strain hhf1, stronger effect = lower value 0.856 | locus YBR023C, strain chs3, stronger effect = lower value 0.666 | locus YBR171W, strain sec66, stronger effect = lower value 0.838 | locus YBR231C, strain swc5, stronger effect = lower value 0.733 | locus YBR279W, strain paf1, stronger effect = lower value 0.867 | locus YCL011C, strain gbp2, stronger effect = lower value 0.847 | locus YCL016C, strain dcc1, stronger effect = lower value 0.851 | locus YCL061C, strain MRC1, stronger effect = lower value 0.821 | locus YCL069W, strain vba3, stronger effect = lower value 0.816 | locus YCR088W, strain abp1, stronger effect = lower value 0.899 | locus YDR001C, strain nth1, stronger effect = lower value 0.891 | locus YDR069C, strain doa4, stronger effect = lower value 0.788 | locus YDR137W, strain rgp1, stronger effect = lower value 0.372 | locus YDR297W, strain sur2, stronger effect = lower value 0.919 | locus YDR334W, strain swr1, stronger effect = lower value 0.759 | locus YDR335W, strain msn5, stronger effect = lower value 0.852 | locus YDR392W, strain spt3, stronger effect = lower value 0.282 | locus YEL003W, strain gim4, stronger effect = lower value 0.875 | locus YEL037C, strain rad23, stronger effect = lower value 0.893 | locus YEL061C, strain CIN8 (second series), stronger effect = lower value 0.905 | locus YER015W, strain faa2, stronger effect = lower value 0.852 | locus YER016W, strain bim1, stronger effect = lower value 0.914 | locus YER111C, strain swi4, stronger effect = lower value 0.878 | locus YER155C, strain BEM2 (second series), stronger effect = lower value 0.751 | locus YFR010W, strain ubp6, stronger effect = lower value 0.726 | locus YGL167C, strain pmr1, stronger effect = lower value 0.886 | locus YGL173C, strain kem1, stronger effect = lower value 0.599 | locus YGL240W, strain doc1, stronger effect = lower value 0.739 | locus YGL253W, strain hxk2, stronger effect = lower value 0.621 | locus YHR027C, strain rpn1, stronger effect = lower value 0.751 | locus YHR030C, strain SLT2, stronger effect = lower value 0.72 | locus YHR079C, strain IRE1, stronger effect = lower value 0.839 | locus YHR142W, strain chs7, stronger effect = lower value 0.539 | locus YJL092W, strain hpr5, stronger effect = lower value 0.863 | locus YJL095W, strain BCK1 (second series), stronger effect = lower value 0.368 | locus YJL095W, strain BCK1, stronger effect = lower value 0.733 | locus YJL129C, strain trk1, stronger effect = lower value 0.673 | locus YJL154C, strain vps35, stronger effect = lower value 0.917 | locus YJL164C, strain tpk1, stronger effect = lower value 0.826 | locus YJL166W, strain qcr8, stronger effect = lower value 0.836 | locus YJL187C, strain SWE1, stronger effect = lower value 0.84 | locus YJR066W, strain TOR1, stronger effect = lower value 0.741 | locus YKL160W, strain elf1, stronger effect = lower value 0.881 | locus YKR026C, strain gcn3, stronger effect = lower value 0.917 | locus YLL001W, strain dnm1, stronger effect = lower value 0.826 | locus YLL026W, stronger effect = lower value 0.829 | locus YLL041C, strain sdh2, stronger effect = lower value 0.923 | locus YLR027C, strain aat2, stronger effect = lower value 0.842 | locus YLR221C, strain rsa3, stronger effect = lower value 0.815 | locus YLR258W, strain gsy2, stronger effect = lower value 0.84 | locus YLR262C, strain YPT6 (second series), stronger effect = lower value 0.304 | locus YLR320W, strain mms22, stronger effect = lower value 0.661 | locus YLR342W, strain FKS1, stronger effect = lower value 0.827 | locus YLR357W, strain rsc2, stronger effect = lower value 0.821 | locus YLR370C, strain arc18, stronger effect = lower value 0.789 | locus YML120C, strain ndi1, stronger effect = lower value 0.828 | locus YMR058W, strain fet3, stronger effect = lower value 0.206 | locus YMR129W, stronger effect = lower value 0.916 | locus YMR205C, strain PFK2, stronger effect = lower value 0.715 | locus YMR231W, strain pep5, stronger effect = lower value 0.304 | locus YNL071W, strain lat1, stronger effect = lower value 0.568 | locus YNL183C, strain NPR1, stronger effect = lower value 0.793 | locus YNL209W, strain ssb2, stronger effect = lower value 0.725 | locus YNL248C, strain rpa49, stronger effect = lower value 0.795 | locus YNR049C, strain mso1, stronger effect = lower value 0.89 | locus YOR001W, strain rrp6, stronger effect = lower value 0.818 | locus YOR070C, strain gyp1, stronger effect = lower value 0.835 | locus YOR083W, strain WHI5, stronger effect = lower value 0.826 | locus YOR106W, strain vam3, stronger effect = lower value 0.546 | locus YOR231W, strain MKK1, stronger effect = lower value 0.822 | locus YOR265W, strain rbl2, stronger effect = lower value 0.88 | locus YOR270C, strain vph1, stronger effect = lower value 0.445 | locus YOR290C, strain snf2, stronger effect = lower value 0.795 | locus YPL051W, strain arl3, stronger effect = lower value 0.696 | locus YPL078C, strain atp4, stronger effect = lower value 0.779
